Only some compounds are listed: those with a hit (about 31% of all), similar ones and a draw of the others.
CYP2C9 inhib = blockers of cytochrome P450 2C9 activity – biochemical, luminescence, ADME assay, primary screen. P11712. CYP2C9 Supersomes, luciferin-H conversion. inhibition, % at 5 µM. actives 20% (n = 96,000). AID 777, 2007;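 active means blocking of liver enzyme CYP2C9 beyond about 50% at 5 µM, limit read from the data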
CYP2C19 inh = blockers of cytochrome P450 2C19 activity – biochemical, luminescence, ADME assay, primary screen | P33261 | CYP2C19 Supersomes, luciferin-H EGE luminescence, 30 min | inhibition, % at 5 µM | actives 21% (n = 96,000);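 active means CYP2C19 inhibition above a set limit at 5 µM in the primary screen, cut at about 50% in these data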;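 further: plate controls were negative control wells for no effect and 2.5 mM tranylcypromine positive control for full effect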
Target sequence (P33261 whole entry, looked up): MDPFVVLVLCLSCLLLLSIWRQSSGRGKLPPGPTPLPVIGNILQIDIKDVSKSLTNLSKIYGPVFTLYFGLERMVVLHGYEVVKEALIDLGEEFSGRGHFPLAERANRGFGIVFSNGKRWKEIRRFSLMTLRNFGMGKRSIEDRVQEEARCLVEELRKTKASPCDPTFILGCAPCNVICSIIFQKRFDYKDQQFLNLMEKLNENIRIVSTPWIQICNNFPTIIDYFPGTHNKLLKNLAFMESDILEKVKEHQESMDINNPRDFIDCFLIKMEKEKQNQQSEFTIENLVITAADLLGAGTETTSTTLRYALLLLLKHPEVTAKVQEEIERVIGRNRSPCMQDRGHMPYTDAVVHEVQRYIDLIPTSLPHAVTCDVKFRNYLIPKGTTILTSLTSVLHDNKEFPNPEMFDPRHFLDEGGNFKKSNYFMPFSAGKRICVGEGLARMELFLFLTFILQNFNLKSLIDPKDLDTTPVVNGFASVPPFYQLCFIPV
PLAP act = PLAP enzyme activators, biochemical, luminescence, HTS; Alkaline phosphatase, placental type (Homo sapiens), P05187; purified PLAP enzyme, luminescent substrate read-out; stronger effect = higher value; activation fold at 20 µM; actives 1.2% (n = 96,000); in the data active means activation fold above about 2
CYP2C9 activ = human CYP2C9 activators, primary screen, biochemical, luminescence | Cytochrome P450 2C9 (Homo sapiens), P11712 | actives 1.4% (n = 96,000) | activation factor at 5 µM | recombinant CYP2C9, luciferin-H conversion; stronger effect = higher value; factor 1 = untreated enzyme, 0 = blocked | AID 1024, 2008;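 active means activation factor of 2 or more for CYP2C9 at a 5 µM dose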;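 further: 0 = sulfaphenazole-blocked wells and 1 = vehicle-only wells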
CYP2C19 activ = human CYP2C19 activators, primary screen, biochemical, luminescence; recombinant CYP2C19, luciferin-H EGE luminescence; stronger effect = higher value; 0 = fully inhibited enzyme, 1 = untreated enzyme; 96,000 tested, under 10 active; activation factor at 5 µM; Cytochrome P450 2C19 (Homo sapiens), P33261;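 active means activation factor of at least 2 at 5 µM in the primary screen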;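 further: 0 = wells with 2.5 mM tranylcypromine and 1 = vehicle-only wells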
* hit, by the source's call; . = not tested or not shown.

SMILES	CYP2C9 inhib	CYP2C19 inh	PLAP act	CYP2C9 activ	CYP2C19 activ
CC1CC(C)CN(S(=O)(=O)c2cccc(C(=O)OCCN3CCCC3=O)c2)C1 (centres undefined)	-4	4	1.7	1	1
CC1(C)CC(NCc2ccc3c(c2)OCO3)CCO1 (centres undefined)	12	25	1	0.9	0.8
CC(=O)c1cccc(-n2nnnc2SCC(=O)Nc2cccc(NC(=O)c3ccco3)c2)c1	55*	82*	1.5	0.4	0.2
CCCCc1c(C)c2ccc(OC)c(/C(C)=N\O)c2oc1=O	34	25	1	0.7	0.7
CC1(C)CC(=O)C2=C(C1)OC(N)=C(C#N)C2C1C=CCCC1 (centres undefined)	60*	30	0.9	0.4	0.7
COc1cc(NC(=O)c2cccc3c2C(=O)N(Cc2cccnc2)C3)cc(OC)c1OC	69*	48	1.4	0.3	0.5
CCc1c(C)nc(N)n2c(SCC(=O)N3CCN(c4ccccc4F)CC3)nnc12	4	-4	0.9	1	1
O=C(CSCc1nc2ccccc2[nH]1)N1CCN(c2ccc(F)cc2)CC1	46	48	1.9	0.5	0.5
COc1ccc2c(Cl)c(C(=O)NCCCn3ccnc3)sc2c1	91*	98*	0.9	0.1	0
CSc1cccc(NC(=O)CN(C)S(=O)(=O)c2ccc(F)cc2)c1	1	63*	0.9	1	0.4
Cc1ccc(C(=O)N(CC(=O)NC2CCCCC2)c2ccccc2C)s1	62*	46	0.9	0.4	0.5
COc1ccc(CCSc2nnc(C3CCCCC3)n2N)cc1	52*	58*	1.2	0.5	0.4
C=CCn1c(C#N)c(N)sc1=N	2	-7	1.1	1	1.1
C/C=C/c1ccc(OCCCNC2CCCC2)c(OC)c1	-7	6	1.1	1.1	0.9
O=C(CN1C(=O)c2ccccc2S1(=O)=O)NC1CCCCCC1	12	66*	0.9	0.9	0.3
CC(C)CC1(C)NC(=O)N(CCN2C(=O)c3ccccc3C2=O)C1=O (centres undefined)	48	75*	1	0.5	0.2
O=C(CSc1nnc(CN2CCCCCC2=O)n1-c1ccccn1)NCC(F)(F)F	-10	-4	1.2	1.1	1
Cc1nc([N+](=O)[O-])c(Br)n1CC(=O)c1ccc2ccccc2c1	76*	54*	1.9	0.2	0.5
COc1ccc(CNC(=O)C(C#N)c2nc3ccccc3nc2N2CCN(C)CC2)cc1 (centres undefined)	46	58*	1.4	0.5	0.4
CCOc1cccc(C2C(C(=O)c3ccc(C)o3)=C(O)C(=O)N2Cc2ccncc2)c1 (centres undefined)	47	3	1.1	0.5	1
O=c1[nH]c2ccccc2nc1-c1cccs1	21	10	1.1	0.8	0.9
COc1ccc(OCC(=O)Nc2ccccc2OC(F)F)cc1	5	49	0.8	1	0.5
COC(=O)c1ccccc1NC(=O)CSc1nc(-c2ccco2)cc(C(F)(F)F)n1	5	2	0.8	1	1
Cc1cc(C(=O)N2CCN(c3ncccn3)CC2)cs1	40	78*	1.1	0.6	0.2
Cc1noc(C)c1S(=O)(=O)N(CC(=O)N1CCCCCC1)c1ccc(C(C)C)cc1	77*	72*	1.5	0.2	0.3
SMILES	CYP2C9 inhib	CYP2C19 inh	PLAP act	CYP2C9 activ	CYP2C19 activ
COc1ccc(C2(O)CC3CCC(C2)N3c2nc(C)cc(C)c2C#N)cc1 (centres undefined)	59*	41	1.2	0.4	0.6
CCn1c(=O)cc(SCC(=O)N2CCOCC2)c2ccccc21	-107	-9	1.3	2.1*	1.1
Cc1ccc(/C=N\NC(=O)C2COc3cc4ccccc4cc3O2)o1 (centres undefined)	.	.	1.3	.	.
O=C(O)c1cc(S(=O)(=O)O)ccc1O	-10	-13	1.1	1.1	1.1
CCN(CC)S(=O)(=O)c1ccc2oc(C(=O)NCc3ccc(F)cc3)c(C)c2c1	59*	58*	1.2	0.4	0.4
CN(Cc1ccco1)C(=O)C(Cc1ccccc1)NS(=O)(=O)c1ccc2c(c1)CCC(=O)N2 (centres undefined)	71*	56*	1.7	0.3	0.4
O=C(c1ccc(CN2CCOCC2)cc1)N1CCN(Cc2ccccc2)CC1	7	9	1.8	0.9	0.9
C=CCN(CC=C)CC(O)Cn1c2ccccc2c2ccccc21 (centres undefined)	30	73*	1.3	0.7	0.3
CSc1c[n+]2c(n1C)CCC2	-5	-7	1	1	1.1
CC(C)n1nc(C(=O)Nc2nnc(SCc3c(Cl)cccc3Cl)s2)c2ccccc2c1=O	86*	66*	1.7	0.1	0.3
